Results reported in PubChem BioAssay (EPA / NIEHS).
Calls of active or inactive are those of the source. Rule for the calls: active = hit-call score of the fitted dose curve at least 0.9, where 1 is the maximum; inactive = score below 0.9.

Key:
Settings in all cases: mRNA level, 48 h; actives raise or lower the signal
[1] = read-out: Insulin Like Growth Factor 1 (IGF1), IGF1 (gene 3479); assay: LTEA_HepaRG_IGF1: Life Technologies and Expression Analysis (LTEA) Assay for Insulin Like Growth Factor 1 (IGF1) using HepaRG (AID 2283506)
How it was run: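 Differentiated human HepaRG cells were dosed for 48 h in serum-free induction medium with 0.5% DMSO, eight half-log concentrations up to 100 uM, in duplicate. IGF1 mRNA was quantified by qRT-PCR normalized to ACTB, GAPDH, POLR2A; bidirectional fitting versus DMSO.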

[2] = read-out: Intercellular Adhesion Molecule 1 (ICAM1), ICAM1 (gene 3383); assay: LTEA_HepaRG_ICAM1: Life Technologies and Expression Analysis (LTEA) Assay for Intercellular Adhesion Molecule 1 (ICAM1) using HepaRG (AID 2283507)
How it was run: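 HepaRG, 48 h exposure, 8-pt half-log series from 100 uM, 0.5% DMSO vehicle, duplicates. Readout: TaqMan qRT-PCR mRNA, housekeeping-normalized (ACTB/GAPDH/POLR2A). Bidirectional curve fit vs DMSO baseline.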

[3] = read-out: Interleukin 6 (IL6), IL6 (gene 3569); assay: LTEA_HepaRG_IL6: Life Technologies and Expression Analysis (LTEA) Assay for Interleukin 6 (IL6) using HepaRG (AID 2283509)
How it was run: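 HepaRG cells exposed in duplicate for 48 h to eight half-log concentrations, top 100 uM, in 0.5% DMSO serum-free induction medium. mRNA measured by qRT-PCR, normalized to ACTB, GAPDH and POLR2A. Bidirectional fit versus DMSO.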

[4] = read-out: Interleukin 6 Receptor (IL6R), IL6R (gene 3570); assay: LTEA_HepaRG_IL6R: Life Technologies and Expression Analysis (LTEA) Assay for Interleukin 6 Receptor (IL6R) using HepaRG (AID 2283510)
How it was run: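 Differentiated human HepaRG cells, plated 48 h then switched to serum-free induction medium, were dosed in duplicate for 48 h at eight half-log concentrations up to 100 uM in 0.5% DMSO. IL6R mRNA quantified by qRT-PCR, normalized to ACTB/GAPDH/POLR2A; bidirectional fit versus DMSO.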

[5] = read-out: Potassium channel subfamily K member 1 (KCNK1), KCNK1 (gene 3775); assay: LTEA_HepaRG_KCNK1: Life Technologies and Expression Analysis (LTEA) Assay for Potassium channel subfamily K member 1 (KCNK1) using HepaRG (AID 2283511)
How it was run: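 Differentiated HepaRG cells, 48 h exposure in serum-free induction medium with 0.5% DMSO; 8 concentrations, half-log from 100 uM, duplicate. KCNK1 mRNA by qRT-PCR, normalized to ACTB, GAPDH, POLR2A; bidirectional fit vs DMSO.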

[6] = read-out: Keratin 19 (KRT19), KRT19 (gene 3880); assay: LTEA_HepaRG_KRT19: Life Technologies and Expression Analysis (LTEA) Assay for Keratin 19 (KRT19) using HepaRG (AID 2283512)
How it was run: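 HepaRG, 48 h chemical exposure, 8-pt half-log CRC from 100 uM, 0.5% DMSO vehicle, duplicates. Readout: TaqMan qRT-PCR of KRT19 mRNA, housekeeping-normalized (ACTB/GAPDH/POLR2A). Bidirectional fit vs DMSO baseline.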

[7] = read-out: JUN Transcription Factor, JUN (gene 3725); assay: LTEA_HepaRG_JUN: Life Technologies and Expression Analysis (LTEA) Assay for JUN Transcription Factor using HepaRG (AID 2283513)
How it was run: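 Differentiated HepaRG cells were exposed to chemicals for 48 h in serum-free induction medium, 8 concentrations from 100 uM in half-log steps, 0.5% DMSO vehicle, in duplicate. JUN mRNA was quantified by TaqMan qRT-PCR, normalized to ACTB, GAPDH, POLR2A.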

[8] = read-out: Lipase C (LIPC), LIPC (gene 3990); assay: LTEA_HepaRG_LIPC: Life Technologies and Expression Analysis (LTEA) Assay for Lipase C (LIPC) using HepaRG (AID 2283514)
How it was run: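 HepaRG cells, 48 h after plating, treated in duplicate for 48 h in serum-free induction medium over 8 half-log concentrations from 100 uM, 0.5% DMSO. LIPC mRNA by TaqMan qRT-PCR normalized to ACTB/GAPDH/POLR2A; bidirectional fit versus DMSO.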

[9] = read-out: Lipoprotein lipase (LPL), LPL (gene 4023); assay: LTEA_HepaRG_LPL: Life Technologies and Expression Analysis (LTEA) Assay for Lipoprotein lipase (LPL) using HepaRG (AID 2283515)
How it was run: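 Differentiated HepaRG cells, plated 48 h, then exposed 48 h in serum-free induction medium to 8 concentrations (top 100 uM, half-log steps) in 0.5% DMSO, duplicate. LPL mRNA measured by qRT-PCR, normalized to ACTB, GAPDH and POLR2A.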

[10] = read-out: MicroRNA 122 (MIR122), gene 406906; assay: LTEA_HepaRG_MIR122: Life Technologies and Expression Analysis (LTEA) Assay for MicroRNA 122 (MIR122) using HepaRG (AID 2283516); note: the transcript read is the microRNA miR-122
How it was run: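 Differentiated human HepaRG cells were exposed 48 h in serum-free induction medium to eight half-log concentrations (top 100 uM, 0.5% DMSO). Transcript level was measured by TaqMan qRT-PCR, normalized to ACTB, GAPDH and POLR2A, and fitted bidirectionally versus DMSO.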

[11] = read-out: matrix metalloproteinase-10 (MMP10), MMP10 (gene 4319); assay: LTEA_HepaRG_MMP10: Life Technologies and Expression Analysis (LTEA) Assay for matrix metalloproteinase-10 (MMP10) using HepaRG (AID 2283517)
How it was run: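 Differentiated HepaRG cells in serum-free induction medium exposed 48 h in duplicate to 8-point half-log series up to 100 uM in 0.5% DMSO. mRNA quantified by qRT-PCR, normalised to ACTB, GAPDH, POLR2A; bidirectional fit versus DMSO.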

MYC, MYC (gene 4609) = assay: LTEA_HepaRG_MYC: Life Technologies and Expression Analysis (LTEA) Assay for MYC using HepaRG (AID 2283518)
How it was run: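 qRT-PCR read-out of MYC transcript (Fluidigm TaqMan, housekeeping-normalized) after 48 h chemical exposure of HepaRG cells; eight concentrations, top 100 uM, half-log steps. Bidirectional curve fitting against 0.5% DMSO vehicle baseline.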

[12] = read-out: matrix metalloproteinase-3 (MMP3), MMP3 (gene 4314); assay: LTEA_HepaRG_MMP3: Life Technologies and Expression Analysis (LTEA) Assay for matrix metalloproteinase-3 (MMP3) using HepaRG (AID 2283519)
How it was run: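 HepaRG cells (~100,000/well) in serum-free induction medium were dosed in duplicate for 48 h with an 8-point half-log series from 100 uM, 0.5% DMSO. MMP3 mRNA was quantified by Fluidigm TaqMan qRT-PCR, normalized to three housekeeping genes.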

[13] = read-out: Paternally Expressed 10 (PEG10), PEG10 (gene 23089); assay: LTEA_HepaRG_PEG10: Life Technologies and Expression Analysis (LTEA) Assay for Paternally Expressed 10 (PEG10) using HepaRG (AID 2283520)
How it was run: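 Differentiated HepaRG cells, plated 48 h then switched to serum-free induction medium, were exposed in duplicate for 48 h to eight half-log concentrations topping at 100 uM in 0.5% DMSO. PEG10 mRNA was quantified by TaqMan qRT-PCR, normalised to ACTB, GAPDH and POLR2A.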

[14] = read-out: Nuclear factor NF-kappa-B p105 subunit (Homo sapiens) (UniProt P19838); assay: LTEA_HepaRG_NFKB1: Life Technologies and Expression Analysis (LTEA) Assay for Nuclear Factor Kappa B Subunit 1 (NFKB1) using HepaRG (AID 2283521)
How it was run: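 HepaRG, 48 h exposure; 8-pt half-log series from 100 uM in 0.5% DMSO; duplicates. Readout: NFKB1 mRNA by qRT-PCR (Fluidigm arrays), housekeeping-normalized. Gain/loss fit vs DMSO baseline.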

[15] = read-out: Protein phosphatase 2A (PPP2R4), PTPA (gene 5524); assay: LTEA_HepaRG_PPP2R4: Life Technologies and Expression Analysis (LTEA) Assay for Protein phosphatase 2A (PPP2R4) using HepaRG (AID 2283522)
How it was run: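 Differentiated HepaRG cells in serum-free induction medium were exposed in duplicate for 48 h to eight concentrations, top 100 uM with half-log dilutions, in 0.5% DMSO. PPP2R4 mRNA was quantified by TaqMan qRT-PCR, normalized to ACTB, GAPDH and POLR2A.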

[16] = read-out: Phosphatase and tensin (PTEN), PTEN (gene 5728); assay: LTEA_HepaRG_PTEN: Life Technologies and Expression Analysis (LTEA) Assay for Phosphatase and tensin (PTEN) using HepaRG (AID 2283523)
How it was run: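 HepaRG cells, 48 h after plating, exposed in duplicate for 48 h in serum-free induction medium to 8 half-log concentrations up to 100 uM (0.5% DMSO). PTEN mRNA by qRT-PCR, normalized to ACTB, GAPDH, POLR2A; bidirectional fit versus DMSO.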

[17] = read-out: solute carrier (SLC22A1), SLC22A1 (gene 6580); assay: LTEA_HepaRG_SLC22A1: Life Technologies and Expression Analysis (LTEA) Assay for solute carrier (SLC22A1) using HepaRG (AID 2283524)
How it was run: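 Differentiated human HepaRG cells in serum-free induction medium, exposed 48 h in duplicate to 8-point half-log series from 100 µM top in 0.5% DMSO. SLC22A1 mRNA by TaqMan qRT-PCR normalized to ACTB, GAPDH, POLR2A; bidirectional fit versus DMSO.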

[18] = read-out: Pyruvate Dehydrogenase Kinase 4 (PDK4), PDK4 (gene 5166); assay: LTEA_HepaRG_PDK4: Life Technologies and Expression Analysis (LTEA) Assay for Pyruvate Dehydrogenase Kinase 4 (PDK4) using HepaRG (AID 2283525)
How it was run: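 HepaRG cells plated 48 h, then switched to serum-free induction medium and exposed in duplicate for 48 h to 8 half-log concentrations from 100 uM in 0.5% DMSO. PDK4 mRNA measured by qRT-PCR, normalized to ACTB, GAPDH and POLR2A; bidirectional fit versus DMSO.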

[19] = read-out: Insulin-like growth factor-binding protein 1 (IGFBP1), IGFBP1 (gene 3484); assay: LTEA_HepaRG_IGFBP1: Life Technologies and Expression Analysis (LTEA) Assay for Insulin-like growth factor-binding protein 1 (IGFBP1) using HepaRG (AID 2283508)
How it was run: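 qRT-PCR mRNA read-out (TaqMan, Fluidigm array), normalised to three housekeeping genes; HepaRG cells, 48 h exposure, 8-pt half-log series from 100 uM, 0.5% DMSO vehicle; bidirectional curve fit vs DMSO baseline.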

Measured: AC50

Sequence of Nuclear factor NF-kappa-B p105 subunit (Homo sapiens) (P19838 whole entry, looked up): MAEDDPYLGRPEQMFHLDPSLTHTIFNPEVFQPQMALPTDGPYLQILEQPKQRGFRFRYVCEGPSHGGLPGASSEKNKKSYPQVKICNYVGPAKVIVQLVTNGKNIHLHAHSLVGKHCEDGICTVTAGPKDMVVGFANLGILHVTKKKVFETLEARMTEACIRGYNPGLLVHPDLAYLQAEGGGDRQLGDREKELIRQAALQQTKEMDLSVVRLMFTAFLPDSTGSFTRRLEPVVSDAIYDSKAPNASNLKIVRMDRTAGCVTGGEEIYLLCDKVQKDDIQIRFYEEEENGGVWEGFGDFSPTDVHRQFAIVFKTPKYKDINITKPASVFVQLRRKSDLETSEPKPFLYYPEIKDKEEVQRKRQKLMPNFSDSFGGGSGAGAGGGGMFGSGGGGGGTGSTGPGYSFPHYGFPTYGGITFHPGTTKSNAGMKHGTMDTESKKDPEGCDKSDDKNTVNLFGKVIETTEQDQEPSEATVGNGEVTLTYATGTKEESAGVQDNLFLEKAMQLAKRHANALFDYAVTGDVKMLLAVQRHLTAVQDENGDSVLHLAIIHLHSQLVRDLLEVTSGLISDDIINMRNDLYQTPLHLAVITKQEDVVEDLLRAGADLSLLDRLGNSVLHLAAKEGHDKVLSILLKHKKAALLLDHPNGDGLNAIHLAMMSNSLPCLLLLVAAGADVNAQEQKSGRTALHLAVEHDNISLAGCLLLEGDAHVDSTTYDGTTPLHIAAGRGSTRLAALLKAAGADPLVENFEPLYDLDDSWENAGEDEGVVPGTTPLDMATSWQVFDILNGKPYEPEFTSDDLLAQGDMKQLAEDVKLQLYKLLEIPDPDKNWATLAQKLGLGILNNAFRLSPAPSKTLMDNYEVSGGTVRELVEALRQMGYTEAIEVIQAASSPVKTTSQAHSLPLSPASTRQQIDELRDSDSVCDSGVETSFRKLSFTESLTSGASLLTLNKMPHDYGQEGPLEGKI

CCCCCOC(=O)c1ccccc1C(=O)OCCCCC
not listed: [19]
inactive: all other assays above

O=C(N[C@H](c1ccccc1)[C@@H]1CN2CCC1CC2)c1c(Cl)ccc(C(F)(F)F)c1Cl
active: [1] 46.2 µM | [2] 66.6 µM | [3] 74.8 µM | [5] 59.7 µM | [6] 12 µM | [7] 82.4 µM | [9] 11.1 µM | [10] 46.2 µM | [11] 69.4 µM | MYC, MYC (gene 4609) 68.4 µM | [12] 73.6 µM | [13] 26.8 µM | [14] 71.5 µM | [16] 77.8 µM | [17] 72.1 µM
inactive: [4] | [8] | [18]

Nc1ccc([N+](=O)[O-])cc1
not listed: MYC, MYC (gene 4609) | [19]
inactive: all other assays above

COc1cc(C=O)cc2c1[C@H](COC(N)=O)[C@]1(OC(C)=O)ON2C[C@H]2[C@@H]1N2C(C)=O
inactive: [5] | [8] | [10] | [13]
active: [1] 0.5 µM | [2] 1.31 µM | [19] 4.86 µM | [3] 1.52 µM | [4] 24.7 µM | [6] 1.49 µM | [7] 5 µM | [9] 0.272 µM | [12] 1.44 µM | [16] 29.9 µM | [17] 0.58 µM | [18] 95.3 µM

CCC(C)c1ccc(O)cc1 (stereo not given)
not listed: [11] | [15]
inactive: all other assays above

COC(=O)Nc1nc2ccccc2[nH]1
active: [6] 7.44 µM
not listed: [14] | [19]
inactive: all other assays above

c1ccc(C2CO2)cc1 (stereo not given)
not listed: [11] | [14]
inactive: all other assays above
